Measured values: PubChem BioAssay AID504866 (Johns Hopkins Ion Channel Center, 2011)

biological target: Short transient receptor potential channel 4 (Mus musculus) (UniProt Q9QUQ5); experiment: TRPC4 channel inhibition, specificity check, SAR follow-up, selectivity assay for TRPC6 selective inhibitor project, cell-based, HEK293 TRPC4/mu-opioid, concentration-response, set 2 (AID 504866); details: DAMGO, membrane potential dye; series mostly up to 20 µM; ratio, lower = inhibition: at the top concentration
Sequence (Q9QUQ5 whole entry, looked up): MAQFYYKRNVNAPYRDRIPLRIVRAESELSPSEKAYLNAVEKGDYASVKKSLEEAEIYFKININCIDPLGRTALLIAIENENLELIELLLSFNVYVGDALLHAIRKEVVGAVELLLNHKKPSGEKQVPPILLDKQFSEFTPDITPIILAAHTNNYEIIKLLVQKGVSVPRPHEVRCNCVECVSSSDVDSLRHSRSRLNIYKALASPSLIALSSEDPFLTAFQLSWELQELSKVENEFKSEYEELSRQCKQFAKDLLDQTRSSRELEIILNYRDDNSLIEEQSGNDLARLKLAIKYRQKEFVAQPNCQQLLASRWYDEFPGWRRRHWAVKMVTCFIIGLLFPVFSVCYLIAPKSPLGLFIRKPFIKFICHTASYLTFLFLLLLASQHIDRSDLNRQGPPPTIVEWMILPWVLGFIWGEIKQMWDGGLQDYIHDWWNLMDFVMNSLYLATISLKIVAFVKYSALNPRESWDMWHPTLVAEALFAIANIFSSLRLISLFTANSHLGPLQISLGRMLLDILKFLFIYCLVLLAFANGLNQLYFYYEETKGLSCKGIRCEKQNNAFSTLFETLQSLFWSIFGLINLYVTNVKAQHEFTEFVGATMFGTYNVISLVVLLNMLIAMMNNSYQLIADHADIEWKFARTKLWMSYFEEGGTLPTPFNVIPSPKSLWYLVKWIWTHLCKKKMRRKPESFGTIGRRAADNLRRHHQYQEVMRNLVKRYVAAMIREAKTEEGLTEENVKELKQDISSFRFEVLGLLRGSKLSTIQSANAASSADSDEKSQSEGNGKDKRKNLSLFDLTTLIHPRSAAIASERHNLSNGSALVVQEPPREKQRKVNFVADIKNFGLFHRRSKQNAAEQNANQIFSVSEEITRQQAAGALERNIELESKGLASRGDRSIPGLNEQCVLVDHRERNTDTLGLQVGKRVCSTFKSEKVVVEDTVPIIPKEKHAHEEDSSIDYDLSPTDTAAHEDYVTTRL

ratio, lower = inhibition, inactive:
Cc1ccc(C)c(N2CCN(C(=O)c3ccc4nsnc4c3)CC2)c1 39.7, CN1CCN(Cc2ccc3nsnc3c2)CC1CCO (stereo unspecified) 52.5, CSCc1cc(N2CCOCC2)nc(-c2ccccn2)n1 49.2, CC(C)N1CCC(N2CCN(Cc3ccc4nsnc4c3)CC2CCO)CC1 (stereo unspecified) 43, O=S(=O)(Cc1cc(N2CCN(c3ccccc3)CC2)nc(-c2ccccn2)n1)c1ccccc1 44.3, O=S(=O)(Cc1cc(N2CCOCC2)nc(-c2ccccn2)n1)c1ccccc1 47.2, CSCc1cc(N(C)c2ccccc2)nc(-c2ccccn2)n1 34, Cc1ccccc1CN1CCN(Cc2ccc3nsnc3c2)CC1CCO (stereo unspecified) 24.7, OCCC1CN(Cc2ccc3nsnc3c2)CCN1CCCc1ccccc1 (stereo unspecified) 10.8, CN1CCC(N2CCN(Cc3ccc4nsnc4c3)CC2CCO)CC1 (stereo unspecified) 51, CC(C)CCN1CCN(Cc2ccc3nsnc3c2)CC1CCO (stereo unspecified) 31.2, OCCC1CN(Cc2ccc3nsnc3c2)CCN1C1CCCC1 (stereo unspecified) 28.4, CC(C)CN1CCN(Cc2ccc3nsnc3c2)CC1CCO (stereo unspecified) 39, Cc1cccc(CN2CCN(Cc3ccc4nsnc4c3)CC2CCO)n1 (stereo unspecified) 30.4, CC(C)N1CCN(Cc2ccc3nsnc3c2)CC1CCO (stereo unspecified) 46.1, Clc1ccc(SCc2cc(N3CCCCC3)nc(-c3ccccn3)n2)cc1 46.9
